FLuc counter – qHTS profiling assay for firefly luciferase inhibitor/activator using purifed enzyme and Km concentrations of substrates (counterscreen for miR-21 project); Luciferin 4-monooxygenase (Photinus pyralis), P08659; purified FLuc, Km substrates, luminescence inhibition; Potency, µM (titrated, usually from 57.5 µM), for inactives: at the highest dose activity change, negative = inhibition, most hits filed as inhibitors; 360,000 compounds, 6.9% hits; AID 588342, 2011;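 further: plate controls were vehicle for no effect and reference inhibitor for full effect; nearly all actives have a fitted effect of over 55% in size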
Target sequence (P08659 whole entry, looked up): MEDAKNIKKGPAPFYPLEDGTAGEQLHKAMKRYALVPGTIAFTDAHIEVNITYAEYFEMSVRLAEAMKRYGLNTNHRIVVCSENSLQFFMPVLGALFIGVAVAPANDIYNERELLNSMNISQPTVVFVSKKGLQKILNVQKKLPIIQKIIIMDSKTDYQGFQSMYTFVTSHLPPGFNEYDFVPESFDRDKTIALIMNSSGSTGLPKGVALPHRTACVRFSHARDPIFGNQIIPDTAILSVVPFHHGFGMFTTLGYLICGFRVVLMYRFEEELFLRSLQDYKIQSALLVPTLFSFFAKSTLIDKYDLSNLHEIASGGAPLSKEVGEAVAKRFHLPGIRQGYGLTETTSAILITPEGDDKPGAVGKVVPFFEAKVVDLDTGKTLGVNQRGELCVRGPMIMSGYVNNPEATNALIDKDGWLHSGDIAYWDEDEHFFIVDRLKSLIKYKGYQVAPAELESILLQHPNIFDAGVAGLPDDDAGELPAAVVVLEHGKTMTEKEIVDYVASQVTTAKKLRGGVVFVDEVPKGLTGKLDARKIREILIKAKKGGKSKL
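Purified P. pyralis luciferase (10nM final) with 10uM D-luciferin and 10uM ATP (Km levels) in 50mM Tris acetate pH 7.5, 10mM Mg acetate, 0.01% Tween-20, 0.05% BSA; qHTS 6-point titration, ~60 µM downward; luminescence read.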
ELG1 genotox – qHTS screen for small molecules that induce genotoxicity in human embryonic kidney (HEK293T) cells expressing luciferase-tagged ELG1. HEK293T ELG1-luciferase reporter, luminescence, 16 h. Potency, µM (doses to about 46 µM), inactives show at the top dose activity change, positive = activation, hits mostly activators. 330,000 compounds, 1.3% hits. AID 504466, 2011; further: % of control where 0% means no effect; nearly all actives have a fitted effect of over 60% in size
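16 hr compound incubation (37 °C, 5% CO2) of HEK293T cells carrying luciferase-tagged ELG1; luciferase then measured by ONE-Glo luminescence after 30 min at RT.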
KinaseGlo FLuc – Counterscreen for Luciferase (Kinase-Glo TM) Inhibition. 200,000 compounds, 0.28% hits. AID 1379, 2008. Luciferin 4-monooxygenase (Photuris pensylvanica), Q27757. Kinase-Glo luciferase, ATP luminescence, 8 min. Potency, µM (doses to about 38.3 µM), for inactives: at the top dose activity change, negative = inhibition, hits mostly inhibitors; further: on the % scale 0 is the no-effect control and ±100 the full control effect; nearly all actives have a fitted effect of over 60% in size
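Substrate mix (final 50 mM imidazole pH 7.2, 50 mM KCl, 7 mM MgCl2, 10 uM ATP, 0.01% Tween 20, 0.05% BSA) plus pin-tool compound, then Kinase-Glo detection mix; 8 min ambient, luminescence read.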
SMN2 splice enh – qHTS Assay for Enhancers of SMN2 Splice Variant Expression; HEK293 SMN2-luciferase splicing reporter, luminescence, 30-36 h; Potency, µM (doses to about 46.1 µM), inactives show top-dose activity change, positive = activation, most hits filed as activators; 210,000 compounds, 2.8% hits; AID 1458, 2008; further: % of control where 0% means no effect; nearly all actives have a fitted effect of over 55% in size
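qHTS luciferase splicing reporter: luminescence rises when SMN2 exon 7 is included in transfected HEK293 cells. Compound exposure lasted 30-36 h at 37C, with 4.5 mM final sodium butyrate as control, followed by a ONE-Glo read.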
Rab9 prom act – qHTS Assay for Rab9 Promoter Activators; Huh7 Rab9 promoter-luciferase reporter, luminescence, 24 h; 320,000 compounds, 2.8% hits; Potency, µM (doses to about 9.22 µM), for the others: at the highest dose activation, negative = inhibition, usual class: activators; AID 485297, 2010; further: % of control where 0% means no effect; nearly all actives have a fitted effect of over 60% in size
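Luminescence read-out: Huh7 cells stably expressing Rab9-luciferase, treated 24 h with compound at 37 °C, then lysed with luciferase reagent for 10 min at ambient before reading.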
NPC1 promoter act – qHTS Assay for NPC1 Promoter Activators; Huh7 NPC1 promoter luciferase reporter, 24 h; Potency, µM (titrated, usually from 9.22 µM), for the others: at the highest dose activation, actives largely listed as activators; 320,000 compounds, 2.4% hits; further: % of control where 0% means no effect; nearly all actives have a fitted effect of over 60% in size
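Readout is luciferase luminescence, reflecting NPC1 promoter activation in stably transfected Huh7 cells after 24 h compound exposure at 37 °C in reduced-serum medium with 10% FBS.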
* = called active by the depositor. Most compounds without a hit are left out; they make up all but 7.5% or so of the library. The call rests on the fitted dose curve; in most records, active means well fitted curve in the direction sought with a large enough effect; inconclusive means small, poorly fitted or top-dose-only effect, or another doubt; inactive means no such curve, though single readings can be large; an effect the other way counts as inactive or inconclusive. Potency means the concentration at half of the fitted maximal effect.

Screening CC(C)(C)NC(=O)NC(=O)CSc1nnc(COc2ccccc2Cl)o1 returned FLuc counter 17µM*, ELG1 genotox -3%, KinaseGlo FLuc -6%, SMN2 splice enh 13%, Rab9 prom act -7% and NPC1 promoter act -2%.
Cc1ccc(OCC(=O)OCCN2C(=O)c3ccccc3C2=O)cc1C was read as FLuc counter -2%, ELG1 genotox -4%, KinaseGlo FLuc 3%, SMN2 splice enh 27%, Rab9 prom act 1% and NPC1 promoter act -4%.
For COc1ccc(OC)c(CNC(=O)CCc2c(C)nc3c(c2C)c(=O)n(C)c(=O)n3C)c1 the results were FLuc counter 1% and SMN2 splice enh 10%.
For Cc1ccc(-n2c(=O)c3oc4ccccc4c3n(CC(=O)Nc3ccc(F)c(Cl)c3)c2=O)cc1C the results were FLuc counter 0%.
`COCc1c(C(=O)OCC(=O)N2c3ccccc3CC2C)oc2ccccc12` (stereo unspecified) gave FLuc counter -1%, ELG1 genotox 1%, KinaseGlo FLuc 0%, SMN2 splice enh 11%, Rab9 prom act -2% and NPC1 promoter act -30%.
Screening COc1ccc(S(=O)(=O)NCCc2nnc3ccc(SCC(=O)Nc4ccc(C(F)(F)F)cc4)nn23)cc1 returned FLuc counter -11%.
`COC(=O)c1cc2c(s1)CS(=O)C2` (stereo unspecified) gave FLuc counter 13µM*, ELG1 genotox inconclusive, KinaseGlo FLuc 0%, SMN2 splice enh inconclusive, Rab9 prom act 4µM* and NPC1 promoter act 2.5µM*.
`O=C(Nc1ccccc1)Nc1cccc2cccnc12` gave FLuc counter 6µM*, ELG1 genotox 6.3µM*, KinaseGlo FLuc -7%, SMN2 splice enh 14µM*, Rab9 prom act 23% and NPC1 promoter act 3%.
COc1cccc(Nc2nc(N)nc(-c3oc4ccccc4c3C)n2)c1 was read as FLuc counter 19µM*, ELG1 genotox 3%, KinaseGlo FLuc -2%, SMN2 splice enh inconclusive, Rab9 prom act 19% and NPC1 promoter act -7%.
`COc1cccc(C(=O)Nc2c3c(nn2-c2ccc(C)cc2C)CS(=O)(=O)C3)c1OC` gave FLuc counter 4%.
Screening Cc1ccc(C(=O)NCC(=O)OCc2c(F)cccc2Cl)cc1 returned FLuc counter 12µM*, ELG1 genotox 13%, Rab9 prom act 0% and NPC1 promoter act 2%.
For Cc1nc(-c2ccccc2)sc1-c1ccnn1C the results were FLuc counter 4.8µM*, ELG1 genotox inconclusive, KinaseGlo FLuc 4%, SMN2 splice enh 13µM*, Rab9 prom act 2.2µM* and NPC1 promoter act inconclusive.
COc1ccc(C/C(C)=N\NC(=O)c2c[nH]c3ccccc23)cc1OC was read as FLuc counter -18%, ELG1 genotox 4%, Rab9 prom act 3% and NPC1 promoter act -1%.
Nc1[nH]n2c(=O)cc(-c3ccccc3)nc2c1N=Nc1ccc(S(N)(=O)=O)cc1 was read as FLuc counter 9.5µM*, ELG1 genotox 0%, KinaseGlo FLuc -4%, Rab9 prom act -15% and NPC1 promoter act -3%.
NNc1nc2ccc(F)cc2s1 was read as FLuc counter 19µM*, ELG1 genotox inconclusive, KinaseGlo FLuc -3%, SMN2 splice enh 21%, Rab9 prom act 22% and NPC1 promoter act 15%.
For COc1ccc(N=c2ssnc2Cl)cc1 the results were FLuc counter inconclusive, ELG1 genotox 2%, KinaseGlo FLuc -1%, SMN2 splice enh -5%, Rab9 prom act 5% and NPC1 promoter act 4%.
